Experimental data as given in PubChem BioAssay.
Active and inactive are the calls of the source. Unless noted, the rule behind the calls is not given here.

Columns and labels:
[1] = system: Wnt5a (protein binding on small-molecule microarray); assay: Wnt5a binders on small-molecule microarray, primary screen, biophysical, 635/667 nm fluorescence (AID 1142); conditions: 635 nm fluorescence, higher = more signal;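 note: fluorescence read at 667 nm with signal to noise per printed feature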
[2] = cell viability in Huh7 cells, primary screen, cytotoxicity control for HCV replication inhibitor project, CellTiter-Glo luminescence, basal, 48 h (AID 1143); conditions: Huh7 HCV replicon, higher = more signal, called active from +8 up or from −8 down;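 note: Huh7 hepatoma cells carrying a hepatitis C replication reporter with no stimulus; test concentration not given here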
[3] = P. aeruginosa biofilm formation inhibitors, primary screen, PAO1 strain, BacTiter-Glo luminescence, LB-PBS (AID 1144); conditions: 12 h, higher = more signal
[4] = CREB reporter modulators without forskolin, primary screen, cell-based, PC12, CRE-LacZ reporter, unstimulated (AID 1145); conditions: no forskolin, luminescence, 4.5 h, higher = more signal, called active from +8 up or from −8 down
[5] = CREB reporter modulators under forskolin, primary screen, cell-based, PC12, CRE-LacZ reporter, forskolin-stimulated (AID 1146); conditions: luminescence, 4.5 h, higher = more signal, called active from +8 up or from −8 down;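 note: PC12 cells with 6xCRE LacZ reporter stimulated by forskolin 10 µM; beta-galactosidase reporter signal reflecting CREB driven transcription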
[6] = biological target: Streptavidin (Streptomyces avidinii) (UniProt P22629); assay: streptavidin binders on small-molecule microarray, primary screen, artefact control for SMM compound annotation, biophysical, 635/667 nm fluorescence (AID 1147); conditions: streptavidin binding, higher = more signal;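 note: signal reflects streptavidin binding to arrayed compounds as a control protein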
[7] = small-molecule binders of probe aInhba, primary screen, biochemical, small-molecule microarray, 635/667 nm fluorescence (AID 1148); conditions: higher = more signal;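 note: score merges 667nm spot fluorescence with signal-to-noise for antibody binding to printed compounds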
[8] = biological target: Torsin-1A (Homo sapiens) (UniProt O14656); assay: torsin A binders from cell lysate, primary screen, small-molecule microarray, wild-type, 635/667 nm (AID 1149); conditions: COS7 hTOR1A-WT lysate, 635 nm fluorescence, higher = more signal
[9] = biological target: Torsin-1A (Homo sapiens) (UniProt O14656); assay: small-molecule binders of mutant TOR1A in lysate, primary screen, cell lysate, small-molecule microarray, COS7 lysate, 635/667 nm fluorescence (AID 1150); conditions: COS7 hTOR1A mutant lysate, 635 nm fluorescence, higher = more signal;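 note: score pools 667 nm emission and signal to noise measuring lysate protein binding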
[10] = system: Sonic hedgehog protein (Shh); assay: small-molecule binders of Shh protein, primary screen, biochemical, small-molecule microarray, 635/667 nm fluorescence (AID 1151); conditions: small-molecule microarray binding, 635 nm fluorescence; higher = more signal;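 note: Shh protein binding to compounds spotted on small-molecule microarray slides; score combines spot fluorescence intensity with signal-to-noise across triplicate slides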

Sequence of Streptavidin (Streptomyces avidinii) (P22629 whole entry, looked up): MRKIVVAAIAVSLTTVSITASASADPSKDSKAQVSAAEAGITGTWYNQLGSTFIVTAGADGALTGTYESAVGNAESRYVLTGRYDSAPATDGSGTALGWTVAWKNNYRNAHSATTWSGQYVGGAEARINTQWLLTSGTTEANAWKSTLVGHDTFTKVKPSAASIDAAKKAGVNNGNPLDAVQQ
Sequence of Torsin-1A (Homo sapiens) (O14656 whole entry, looked up): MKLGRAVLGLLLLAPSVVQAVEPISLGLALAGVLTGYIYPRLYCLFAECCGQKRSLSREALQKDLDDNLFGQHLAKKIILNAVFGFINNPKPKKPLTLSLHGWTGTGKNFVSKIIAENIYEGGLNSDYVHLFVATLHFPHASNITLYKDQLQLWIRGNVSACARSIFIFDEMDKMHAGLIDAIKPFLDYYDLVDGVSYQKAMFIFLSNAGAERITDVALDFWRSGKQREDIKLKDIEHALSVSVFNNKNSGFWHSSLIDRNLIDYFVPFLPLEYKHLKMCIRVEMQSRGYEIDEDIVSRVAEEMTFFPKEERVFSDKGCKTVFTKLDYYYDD

Row | SMILES | composite z-score [1] | z-score [2] | z-score [3] | z-score [4] | z-score [5] | composite z-score [6] | composite z-score [7] | composite z-score [8] | composite z-score [9] | composite z-score [10]
1 | COC(=O)[C@@]1(Cc2ccccc2)[C@H]2c3cc(C(=O)N(C)C)n(Cc4ccc(Cl)c(C(F)(F)F)c4)c3C[C@H]2CN1C(=O)c1ccccc1 | 0.498 | -3.79 (inactive) | 0.821 (inactive) | 0.583 (inactive) | -0.244 (inactive) | 1.56 | 0.63 | -0.172 | 0.0947 | 1.31
2 | CC(C)C[C@@H]1NC(=O)[C@H]2C[C@@H](C(=O)O)[C@@H](c3cccc(OCCO)c3)N2C1=O | -0.107 | -0.513 (inactive) | -0.443 (inactive) | 0.561 (inactive) | -0.411 (inactive) | -0.0612 | 0.0228 | 0.994 | 2.17 | 1.42
3 | COc1ccc([Si](C)(C)[C@H]2[C@H](CC(=O)N3CCC[C@H]3CO)O[C@@]3(C(=O)N(C)c4ccccc43)[C@@H]2C)cc1 | -0.0653 | 0.191 (inactive) | -0.0357 (inactive) | 1.2 (inactive) | 1.33 (inactive) | -0.28 | 0.152 | 1.52 | 0.732 | 1.54
4 | CC[C@@H](O[Si](C#C[Si](C(C)C)(C(C)C)C(C)C)(C(C)C)C(C)C)c1cn(Cc2cccc(Cl)c2)nn1 | 0.159 | 0.139 (inactive) | -0.14 (inactive) | -0.272 (inactive) | -0.168 (inactive) | 0.424 | -0.124 | 0.188 | 0.227 | 0.546
5 | COC(=O)C1(CC(C)C)C=C2C(=C(C)C(=O)C2C)CN1 (stereo not given) | 0.392 | -0.109 (inactive) | 0.142 (inactive) | 0.0041 (inactive) | 2.32 (inactive) | 0.351 | 1.17 | 0.0384 | 0.276 | -0.645
6 | CCOC(=O)C[C@H]1[C@H](OC(=O)c2ccc(-c3ccccc3)cc2)[C@@H](NC(=O)c2ccc(-c3ccccc3)cc2)c2cc(OCCCO)ccc2N1C(=O)c1ccccc1 | 0.131 | -0.212 (inactive) | -0.00979 (inactive) | -0.724 (inactive) | 0.659 (inactive) | 0.763 | 0.108 | 0.134 | 0.987 | 0.921
7 | COC(=O)[C@@]1(Cc2ccc(OC)cc2)[C@H]2c3cc(C(=O)N(C)C)n(Cc4c(CO)[nH]cc(C)c4=O)c3C[C@H]2CN1C(=O)c1ccccc1 | -0.172 | -0.0137 (inactive) | -0.357 (inactive) | 1.15 (inactive) | 2.29 (inactive) | 0.27 | 0.0219 | 0.351 | 0.461 | -0.532
8 | COC(=O)[C@H](Cc1ccccc1)N1CC(C)(OC)O[C@@H](Cc2ccccc2)[C@H]1/C=C/C1CC1 (stereo not given in full) | -0.0712 | -0.628 (inactive) | 0.664 (inactive) | 4.13 (inactive) | 1.12 (inactive) | 0.0404 | -0.0762 | 0.256 | 0.269 | 0.0034
9 | CCc1cccc(NC(=O)O[C@H]2[C@H](OC(=O)Nc3ccccc3-c3ccccc3)[C@H](OC(=O)Nc3ccccc3-c3ccccc3)[C@@H](OC)O[C@@H]2CO)c1 | 0.947 | -5.67 (inactive) | -1.82 (inactive) | -0.506 (inactive) | -0.238 (inactive) | 0.284 | 0.0345 | 0.762 | 0.875 | 2.18
10 | O=C1C2C=CC(C(O)C(c3ccccc3)c3ccccc3)N(Nc3ccccc3F)C2C(=O)N1c1ccccc1 (stereo not given) | 0.739 | -1.16 (inactive) | 0.712 (inactive) | 2.73 (inactive) | 0.993 (inactive) | 1.58 | 0.0183 | 1.02 | 0.895 | 0.868
11 | CS(=O)(=O)CCOC(=O)C1=CC(CCCO)=CC(C2CC2)N(Cc2sc3ccccc3c2Cl)C=C1C(=O)OCCS(C)(=O)=O (stereo not given) | 0.296 | -2.27 (inactive) | -0.15 (inactive) | 2.57 (inactive) | -0.655 (inactive) | 1.41 | 0.523 | 1.15 | 1.48 | 1.41
12 | COc1ccc(CCNC(=O)[C@@H]2c3ccccc3C(=O)N(C(C)C)[C@H]2c2ccc(CO)cc2)cc1 | -0.234 | 0.172 (inactive) | 0.948 (inactive) | 0.351 (inactive) | -0.859 (inactive) | -0.896 | -0.253 | 0.123 | 0.0739 | -0.937
13 | COc1ccc(CCNC(=O)[C@@]2(c3ccc([N+](=O)[O-])cc3)CC(=O)N(C3CCCCC3)[C@@H]2c2ccc(CO)cc2I)cc1 | 1.07 | -4.72 (inactive) | 1.02 (inactive) | 0.441 (inactive) | 0.0398 (inactive) | -0.0827 | -0.0695 | 0.628 | 0.0294 | 0.575
14 | OCCCc1cc[n+](Cc2cc3c(cc2Br)OCO3)cc1 | -0.265 | -0.633 (inactive) | 0.0177 (inactive) | -0.374 (inactive) | -0.121 (inactive) | -0.838 | -0.209 | -1.27 | -0.561 | -0.508
15 | O=C1C2C=CC(C(O)c3ccccn3)N(Nc3ccc([N+](=O)[O-])cc3)C2C(=O)N1c1ccccc1 (stereo not given) | 0.333 | -0.476 (inactive) | -0.277 (inactive) | 0.379 (inactive) | -0.0636 (inactive) | 1.24 | 0.0589 | -0.146 | 0.098 | 0.04
16 | COC(=O)[C@@]1(Cc2ccccc2)[C@H]2c3cc(C(=O)N(C)C)n(Cc4nc5ccccc5[nH]4)c3C[C@H]2CN1C(=O)c1ccccc1 | 0.118 | -2.07 (inactive) | -0.142 (inactive) | 0.959 (inactive) | -0.0536 (inactive) | 1.26 | 0.337 | 0.626 | 0.853 | -0.441
17 | CCCCCN1CC=CC23O[C@@H]4/C=C\CCCOC(=O)C4[C@H]2C(=O)N(CCCCCO)[C@@H]3C1=O (stereo not given in full) | -0.827 | -0.347 (inactive) | -0.678 (inactive) | -1.03 (inactive) | 0.0118 (inactive) | -0.878 | -0.128 | -2.11 | -1.09 | -0.0251
18 | COC(=O)[C@@]1(Cc2ccc(F)cc2)[C@H]2c3cc(C(=O)N(C)C)n(Cc4cccc5ccccc45)c3C[C@H]2CN1C(=O)c1ccccc1 | 1.23 | -0.741 (inactive) | 0.529 (inactive) | 0.0075 (inactive) | 0.287 (inactive) | 0.0609 | 0.115 | 0.639 | 1.49 | -0.685
19 | CC[C@H]1C2=C3C(CC[C@H]4C(OCc5ccc(F)cc5C(F)(F)F)OC[C@](C)([C@@H]34)N(C(=O)OC(C)(C)C)C2)C(COC(C)=O)C1COC(C)=O (stereo not given in full) | 0.374 | -1.35 (inactive) | 0.729 (inactive) | 0.204 (inactive) | 1.3 (inactive) | 1.3 | 0.214 | 0.129 | 0.168 | -1.2
20 | C=C(COC)/C(=C/C[C@@H](OC(C)=O)c1cccc(OCCO)c1)c1cnc2ccccc2c1 | 0.603 | -2.14 (inactive) | 0.0432 (inactive) | 2.53 (inactive) | -0.444 (inactive) | 0.897 | -0.0131 | 0.14 | 0.499 | 1.83
21 | CCOC(=O)C1=CCC(c2cccn2C(=O)OC(C)(C)C)N(S(=O)(=O)c2ccc(C)cc2)C1 (stereo not given) | 0.0845 | -4.35 (inactive) | 0.0401 (inactive) | 0.136 (inactive) | 19.4 (active) | 1.99 | 0.18 | 0.0444 | 0.461 | 0.157
22 | CC(C)c1ccc(NN2C(C(O)C3CCCCC3)C=CC3C(=O)N(c4ccccc4)C(=O)C32)cc1 (stereo not given) | 0.283 | -0.575 (inactive) | -1.15 (inactive) | 0.0467 (inactive) | 0.337 (inactive) | 1.88 | 0.0968 | -0.147 | 0.316 | 0.771
23 | COc1ccc(C#Cc2ccc3c(c2)[C@]2(C(=O)N3)[C@H](c3ccccc3OCCO)N3[C@H](c4ccccc4)[C@H](c4ccccc4)OC(=O)[C@H]3[C@@H]2C(=O)NC[C@H](O)c2ccccc2)cc1 | 0.537 | -5.57 (inactive) | -0.627 (inactive) | 0.0921 (inactive) | -0.54 (inactive) | 0.448 | -0.0259 | 0.138 | 0.701 | 1.72
24 | CN1C(=O)C2C=CC(C(O)c3ccc(I)cc3)N(N(c3ccccc3)c3ccccc3)C2C1=O (stereo not given) | -0.268 | -0.619 (inactive) | 0.257 (inactive) | -0.136 (inactive) | 0.58 (inactive) | 0.609 | -0.0581 | -0.728 | -0.545 | -0.416
25 | NCCCCCCNC(=O)[C@@H]1C[C@@H]2C(=O)NCC(=O)N2[C@@H]1c1cccc(OCCO)c1 | 0.729 | -0.271 (inactive) | -0.584 (inactive) | 0.0205 (inactive) | -0.19 (inactive) | 1.03 | -0.0624 | 1.56 | 2.08 | 1.31
26 | COCCCNC(=O)[C@@]1(CCC(=O)OC(C)(C)C)N=C(c2ccc(OCCCO)cc2)O[C@H]1c1ccccc1 | 0.581 | 0.0272 (inactive) | -0.029 (inactive) | -1.29 (inactive) | -0.391 (inactive) | 0.471 | 0.113 | 0.725 | 1.12 | -0.119
27 | CN1C(=O)C2C=CC(C(O)c3cccs3)N(N(c3ccccc3)c3ccccc3)C2C1=O (stereo not given) | -0.0276 | 0.114 (inactive) | -0.176 (inactive) | 1.21 (inactive) | -0.324 (inactive) | 0.827 | 0.0422 | 1.75 | 0.0109 | -0.287
28 | CC(C)[Si]1(C(C)C)OCc2cc(-c3ccc(-c4ccc(Cl)c(Cl)c4)o3)nc(-c3ccc(Oc4ccccc4)cc3)c21 | -0.615 | -0.558 (inactive) | 0.457 (inactive) | 0.251 (inactive) | -0.835 (inactive) | -0.767 | -0.382 | -1.33 | -2.07 | -0.976
29 | COC(=O)C(CC#Cc1ccc2c(c1)[C@]1(C(=O)N2)[C@H](C(=O)N2CCN(c3ncccn3)CC2)[C@H]2C(=O)O[C@H](c3ccccc3)[C@H](c3ccccc3)N2[C@@H]1c1ccc(O)cc1)C(=O)OC | 0.923 | -3.7 (inactive) | -0.58 (inactive) | -0.0515 (inactive) | 0.0989 (inactive) | 2.27 | 1.39 | 0.662 | 1.12 | 1.04
